Assay outcomes: PubChem BioAssay, National Center for Advancing Translational Sciences (NCATS)
Shown are actives, neighbours in structure and some others; about 21% of the full set was active somewhere.
AMA1-RON2 inh: inhibitors of Plasmodium falciparum AMA1-RON2 interaction; AlphaScreen AMA1-biotinylated RON2 peptide binding; Potency, µM (highest dose often 58.2 µM), for inactives: at the top dose activity change, negative = inhibition, usual class: inhibitors; actives 0.2% (n = 360,000);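 note: potency is the fitted concentration of half-maximal effect; 0% = vehicle wells and -100% = peptide control; nearly all actives have a fitted effect of over 45% in size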
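AMA1 (3D7) with his tag at 25 nM final met compounds first, then biotinylated RON2 peptide at 25 nM; detection used donor plus acceptor beads, 10 µg/mL apiece, read by AlphaScreen after 30 min at room temperature.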
Pf growth 96h: P. falciparum growth inhibition at 96 hours; actives 6.9% (n = 320,000); Potency, µM (top dose mostly 28.7 µM), without a hit: top-dose activity change, negative = inhibition, hits mostly inhibitors; P. falciparum luciferase reporter growth, 96 h; AID 504834; note: potency is the fitted concentration of half-maximal effect; % is set by controls: 0 for no effect and ±100 for the full control effect
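Cell-based qHTS: luciferase-tagged P. falciparum in erythrocytes (2% hematocrit, 0.05% parasitemia final) incubated with compounds for 96 hours, 37 C, 5% CO2; luciferase detection reagent then added and luminescence measured.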
Shiga toxin inh: inhibitors of Shiga toxin in Vero cells; Vero cells, Shiga toxin protein synthesis inhibition reporter; inhibition, % at 38.7 µM; actives 9.2% (n = 290,000); in the data active = inhibition mostly above about 28%, no sharp cut-off; inactive = mostly below about 43%; note: 0% is about no effect
Cycloheximide cs: counter-screen for Shiga toxin inhibitors: cycloheximide protein synthesis inhibition | cell reporter, cycloheximide protein synthesis inhibition counterscreen | max response, % | actives 12% (n = 300,000); in the data active = max response mostly above about 13%, no sharp cut-off; inactive = mostly below about 14%; note: read at 38.3 µM for the half of the compounds with a filed dose; 0% is about no effect
Pf growth 48h: inhibits P. falciparum growth in the first generation, 48 h; P. falciparum luciferase growth in erythrocytes, 48 h; Potency, µM (titrated, usually from 28.7 µM), without a hit: at the top dose activity change, negative = inhibition, hits mostly inhibitors; actives 5.9% (n = 310,000); AID 504832; note: potency is the fitted concentration of half-maximal effect; % is set by controls: 0 for no effect and ±100 for the full control effect
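In quantitative HTS format, infected erythrocytes bearing luciferase-reporter parasites were treated for a single generation at 37 C. Luminescence after adding detection reagent served as the growth measure.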
HCV inhibitor: blocks hepatitis C virus. Huh7.5.1 HCVcc-Cre infection, luciferase reporter, 44 h. Potency, µM (titrated, usually from 41.8 µM), for inactives: at the top dose activity change, negative = inhibition, usual class: inhibitors. actives 3.4% (n = 340,000). AID 651820; note: potency is the fitted concentration of half-maximal effect; % is set by controls: 0 for no effect and ±100 for the full control effect
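Reporter virus HCVcc-Cre (~0.5 moi) infects cells exposed to compound; seeding density 1,000 cells/well with 4 h settling beforehand. Luminescence, 15 sec read, taken 44 h post-infection following a 15 min RT substrate incubation.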
* hit, by the source's call; ? = inconclusive; . = not tested or not shown; [ ] = remark or other dose. Unless noted, calls come from the whole dose curve; as a rule, active = well fitted curve in the direction sought with a large enough effect; inconclusive = small, poorly fitted or top-dose-only effect, or another doubt; inactive = no such curve, though single readings can be large; an effect the other way counts as inactive or inconclusive.

SMILES	AMA1-RON2 inh	Pf growth 96h	Shiga toxin inh	Cycloheximide cs	Pf growth 48h	HCV inhibitor
O=C(c1cc2ccccc2o1)N(Cc1nnc(-c2ccccc2Cl)o1)C1CC1	-11%	31%	.	.	12%	?
O=C(COc1ccc(Cl)cc1)Nc1nc(-c2ccncc2)cs1	-3%	?	-4	1	-9%	13%
Cc1c(/C=N/NC(=O)CNc2ccccc2)c2ccccn2c1C(=O)c1ccc(Cl)cc1	-12%	3.3µM*	-23	-1	3.3µM*	-42%
Cc1ccc(N2CC(C(=O)Nc3ccc4c(c3)OCO4)CC2=O)cc1 (stereo not given)	2%	10%	-5	3	-3%	8%
CCOc1ccc(C(=O)C(c2ccccc2)N2CCOCC2)cc1 (stereo not given)	8%	267%	-12	-3	-15%	10%
C=C(C)C1CC=C(C)/C(=N/NC(=O)COc2ccccc2Cl)C1 (stereo not given)	-1%	?	19	-4	?	31%
COCCN(C(=O)c1csnn1)C(C(=O)NC1CCCCC1)c1ccccc1 (stereo not given)	10%	16%	-3	-3	19%	15%
CC[C@]12c3[nH]c4ccc(OC)cc4c3CCN1C(=O)C(CC(=O)NCc1cccc(C(F)(F)F)c1)C[C@@H]2C(=O)N1CCN(C(=O)c2ccco2)CC1 (stereo not given in full)	-16%	.	.	.	.	?
NNC(=O)COc1ccc(-c2n[nH]c(C(F)(F)F)c2-c2ccc(Br)cc2)c(O)c1	31%	8.3µM*	11	-3	9.3µM*	-25%
CCOc1ccc(C2C(C#N)=C(N)Oc3cc(C)n(CCN4CCOCC4)c(=O)c32)cc1OCC (stereo not given)	9%	17%	-5	-4	13%	?
Cc1ccccc1NCC(=O)N/N=C/c1c(C)c(C(=O)c2ccc(Cl)cc2)n2ccccc12	7%	4.7µM*	16	3	13µM*	?
O=C(Nc1nc(-c2ccccn2)cs1)c1ccc(S(=O)(=O)N2CCCCC2)cc1	.	2.3µM*	-2	-2	3.3µM*	.
CCOc1cc(/C=N/O)ccc1OCC(=O)Nc1cccc(C)c1	4%	43%	41*	31*	15%	?
O=C(O)c1cc2n(n1)C(C(F)(F)F)CC(C1CC1)N2 (stereo not given)	-9%	52%	-8	-3	2.1µM*	4%
Oc1ccc(/C=N/NC(=S)Nc2cccnc2)cc1O	78%	9%	-30	1	37%	-3%
Cc1ccc(NC(=O)N(C2=NCC(C)S2)c2ccccc2)cc1 (stereo not given)	-5%	.	.	.	.	7%
CCOc1ccc2nc(NC(=O)Nc3cccs3)sc2c1	-4%	-32%	72*	63*	34%	-13%
Cc1nn(C)cc1S(=O)(=O)N1CCCCC1C (stereo not given)	-4%	15%	9	-3	2%	8%
O=C(CNc1ccccc1)N/N=C/c1cc([N+](=O)[O-])ccc1N1CCCC1	-2%	?	-16	-6	14%	?
CCN1CCCC1CN=Cc1c(O)n(-c2ccccc2)c(=O)c2ccccc12 (stereo not given)	-1%	5%[5.75 µM]	11	-1	3.7µM*	-27%
CSc1ncccc1C(=O)N1CCN(S(=O)(=O)c2cc(C)ccc2C)CC1	-3%	-17%	-3	-4	-10%	9%
C=C(C)C1CC=C(C)/C(=N/NC(=O)CCC(=O)Nc2ccccc2Cl)C1 (stereo not given)	20%	22%	-14	-1	-2%	-17%
CCOC(=O)N/N=C/c1ccc(OCCSc2ccc(Cl)cc2)c(OC)c1	-6%	2.1µM*	-8	-1	5.2µM*	?
Cc1ccc(C)c2[nH]c(=O)c(CCNC(=O)c3ccc(S(=O)(=O)N4CCCC4)cc3)cc12	-9%	?	33	-1	12µM*	?
CC(=O)N/N=C/c1ccc([N+](=O)[O-])o1	.	12µM*	.	.	?	.
SMILES	AMA1-RON2 inh	Pf growth 96h	Shiga toxin inh	Cycloheximide cs	Pf growth 48h	HCV inhibitor
O=C(NCc1ccncc1)c1ccc(Br)o1	11%	22%	41	-2	13%	3%
CCc1ccc(C(=O)NCc2cccs2)s1	-4%	.	89*	37*	73%	-20%
N#Cc1ccccc1Cn1cc(C(=O)c2cccs2)c2ccccc21	-1%	0%	14	-1	15µM*	-7%
ClCc1csc(N/N=C/c2cccs2)n1	.	-1%	39*	17*	-8%	.
CCCCn1c(=O)[nH]c(=O)c2c1nc(-c1ccccc1F)n2Cc1ccccc1OC	-19%	?	-8	-1	?	10µM*
CCc1nc2ccc(C(=O)Nc3cccc(OCC(=O)N(C)C)c3)cn2c1N(C)Cc1cc2ccccc2s1	-11%	.	.	.	.	.
O=C(Nc1ccc(N2CCOCC2)cc1)C1CCCCC1	-24%	40%	85*	22	21%	-6%
CC(=O)c1cccc(NC(=O)C(C)OC(=O)Cc2c[nH]c3ccccc23)c1 (stereo not given)	-4%	17%	.	.	8%	-12%[8.37 µM]
CCC(=O)N1CCc2cc(S(=O)(=O)NCCC(=O)N3CCN(c4ccccc4)CC3)ccc21	0%	-1%	-1	8	?	3%
COC(=O)[C@]1(C)N[C@H](CN(C)C(=O)Nc2ccc(C)cc2)[C@@H]2C(=O)N(C)C(=O)[C@@H]21	3%	.	.	.	.	1µM*
CN1CCN(c2ccc(S(=O)(=O)N3CCCCC3)cc2NC(=O)/C=C/c2ccc(OC(F)F)cc2)CC1	?	7.4µM*	.	.	9.3µM*	?
CCOc1c(Br)cc(CNC2CCCCCCC2)cc1OC	-5%	6%	18	-6	10µM*	11µM*
CCC(CC)C(=O)Nc1cccc(C(=O)NCc2ccco2)c1	1%	-5%	11	6	-15%	-20%
CCOC(=O)C1=C[C@@H](C(C)(C)C)N(S(=O)(=O)c2ccc(C)cc2)[C@H]1c1ccc(Cl)c(Cl)c1	-3%	.	.	.	.	.
COc1ccccc1/C=C/CN1CCSCC1	-5%	?	-9	-3	-2%	-16%
NC(=O)c1nnn(-c2cccc(C(F)(F)F)c2)c1-c1ccccc1	3%	13%	-11	5	16%	6%
CCN(CC(=O)Nc1ccc(NC(C)=O)cc1)C(=O)c1oc2c(ccc3ccccc32)c1C	3%	12µM*	.	.	?	-21%
Cc1ccc(-c2nnc(Nc3ccc4c(c3)OCO4)c3ccccc23)cc1S(N)(=O)=O	?	2.9µM*	-14	-4	?	?
Cc1ccc(C)n1NC(=O)c1ccccc1[N+](=O)[O-]	-10%	-28%	-6	-2	1%	6%
O=C1NC(=O)C2C3OC(C(Br)C3Br)C12 (stereo not given)	2%	.	.	.	.	.
